# Experimental data as given in the supplement of paper PMC10338343.
# ± gives the standard deviation.
# Test system: MILI (PIWIL2) piRISC loaded with piRNA #1 (26 nt)
# Assay: pre-steady-state target cleavage rate (min^-1); guide: piRNA #1 5'p-UGAGGUAGUAGGUUGUAUAGUAUCCA; MIWI and MILI are mouse PIWI proteins and EfPiwi is from a freshwater sponge; tags in brackets are library labels; higher = faster piRNA-guided slicing of the target
# Conditions: auxiliary factor: 500 nM mouse GTSF1
# Procedure, shortened: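 The method was Cleave-'n-Seq, in which uncleaved targets from a transcribed, DNA-blocked target RNA library were sequenced after exposure to active affinity-purified piRISC carrying one synthetic guide, with or without GTSF1 partner protein. Reactions contained 0.1 nM library, 1 nM piRISC and, where present, 500 nM GTSF1 in HEPES–potassium acetate buffer at 33 °C for 0–8 or 0–960 min. Reads were normalised to depth and to weakly complementary targets, three trials were pooled, and k3 was capped at 0.0001 min^-1. The pre-steady-state cleavage rate came from a burst-and-steady-state fit.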
row,Sequence,pre-steady-state target cleavage rate
1,GGAGACGAUACUAUAGAACCUACUACCACA,0.0976 ± 0.015
2,GGAGACCUAUGAUUACAACCUACUUACCUCA,0.0057 ± 0.0019
3,GGAGACCUAACUUUACAACCUACAACCUCA,0.0823 ± 0.027
4,GGAGACCUUACUAUACUACCUACAACCUCA,0.13 ± 0.011
5,GGAGACCUAUGUAUACAACCUACUCCCUCA,0.0316 ± 0.0063
6,GGAGACCUAUCUAUACAACCUUCUACGUCA,0.00428 ± 0.003
7,GGAGACCUAUGAAUACAUCCUUCUACCUCA,0.00365 ± 0.0022
8,GGAGACCUUACUAUACAAGCUACUACGUCA,0.203 ± 0.029
9,GGAGACCUAUCUAUCACAACCUACUACCUCA,0.0519 ± 0.01
10,GGAGACCUAUCUUUACUACCUACUACCUCA,0.0305 ± 0.008
11,GGAGACCUAUGAUUACAACCUCACUACCUCA,0.00291 ± 0.0027
12,GGAGACCUAUGUAUACAAGCUUCUACCUCA,0.0107 ± 0.0027
13,GGAGACCUAUGAUAUGUACCAUCUACCUCA,< 0.0001
14,GGAGACCUAUGAUAUGUUCCUUCUACCACA,< 0.0001
15,GGAGAGGAUACUAAACAACCUACUACGUCA,0.0356 ± 0.0057
16,GGAGACCAUACUAUACAACCUACUCACCUCA,0.169 ± 0.015
17,GGAGACCUAUCUAUACAACCGUACUACCUCA,0.00775 ± 0.0032
18,GGAGUGCAUACUAUAGAACCUACUACCUCA,0.177 ± 0.013
19,GGAGACCUAACAAUACAACCUACAACCUCA,0.0691 ± 0.019
20,GGAGACCUAUGAUAUGAACCUACUAUCUCA,< 0.0001

row,Sequence,pre-steady-state target cleavage rate
1,GGAGACCUAUGUAUACAACCUACUACCUA,0.044 ± 0.0064
2,GGAGACCUAACAAUACAACCUACUACGUCA,0.023 ± 0.0089
3,GGAGUGGAUACUAUUCAACCAACUACCUCA,0.0045 ± 0.002
4,GGAGACCUUACUAUAUCAACCUACUACCUCA,0.0609 ± 0.0086
5,GGAGACCUAUGUAUACAACCUACUACUUCA,0.0634 ± 0.0075
6,GGAGACCUAUGUAUACAACCUACUUGCUCA,0.0104 ± 0.0037
7,GGAGACCAUACUAUACUACCUACUACCUCA,0.158 ± 0.017
8,GGAGACCUAUGUAUGACAACCUACUACCUCA,0.0123 ± 0.0037
9,GGAGACCAUACUAAACUACCUACUACCUCA,0.142 ± 0.013
10,GGAGACCUAUCUAUACAAGGAUGAUGGAGA [g13:g20:cont:t1A],< 0.0001
11,GGAGACCUAUGAAUACAACCUACUGCCUCA,0.0052 ± 0.0029
12,GGAGACCAUACAAUACAACGUACUACCUCA,0.0186 ± 0.0044
13,GGAGACCUAUGAUAUGUUGGUAUACCUCA,< 0.0001
14,GGAGACCAUACUAUACAACCUACAAGCUCA,0.0598 ± 0.015
15,GGAGACCUAUGAUUACUACCUACAACCUCA,0.00398 ± 0.0024
16,GGAGACCUAUGAAUACAACCUAGCUACCUCA,0.00489 ± 0.0025
17,GGAGACCUAACUAAACAUCCUACUACCUCA,0.216 ± 0.036
18,GGAGACGAUAGUAUACAAGCUACUACCUCA,0.176 ± 0.016
19,GGAGACCUAUGAUUACAACCUACUUCCUCA,0.00303 ± 0.0022
20,GGAGAGGAUCUAUACAACCUACUACCUCA,0.171 ± 0.013
